# From PubChem BioAssay (Tox21)
# Records with an inconclusive call do not appear. The source made the active and inactive calls. Calls come from the whole dose curve; as a rule, active = well fitted inhibition curve with a large enough effect in the repeat runs; inconclusive = weak or mixed curves; inactive = no such curve, though single readings can be large or run the other way. Non-standard residues stand in square brackets, D forms with d. Residues, ends and D or L forms follow the SMILES beside them. *: point of attachment. Sta = CC(C)C[C@H](N)[C@@H](O)CC(=O)O; Isovaleryl = CC(C)CC(=O)*
# Molecular target: Cytochrome P450 2C19 (Homo sapiens) (UniProt P33261)
# Sequence (P33261 whole entry, looked up): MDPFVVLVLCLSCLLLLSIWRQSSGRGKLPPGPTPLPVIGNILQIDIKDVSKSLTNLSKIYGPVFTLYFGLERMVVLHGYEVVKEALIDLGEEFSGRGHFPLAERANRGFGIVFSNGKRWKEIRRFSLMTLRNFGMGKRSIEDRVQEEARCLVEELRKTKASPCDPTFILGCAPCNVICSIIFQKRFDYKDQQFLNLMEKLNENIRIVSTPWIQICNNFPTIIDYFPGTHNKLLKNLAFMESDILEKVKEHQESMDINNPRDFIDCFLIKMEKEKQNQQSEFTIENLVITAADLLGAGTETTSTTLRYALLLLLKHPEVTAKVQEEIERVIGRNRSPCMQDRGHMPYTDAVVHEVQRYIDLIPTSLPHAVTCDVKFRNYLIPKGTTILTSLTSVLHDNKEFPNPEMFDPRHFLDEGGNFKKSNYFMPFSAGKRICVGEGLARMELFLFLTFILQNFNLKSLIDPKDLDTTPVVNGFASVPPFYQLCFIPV
# Experiment: Cytochrome P450 Family 2 Subfamily C Member 19 (CYP2C19) small molecule antagonists: luciferase reporter qHTS assay (AID 1671197); note: nearly all actives have a fitted effect of over 65% in size
# Settings: P450-Glo CYP2C19 enzyme, luciferin luminescence, 1 h; series mostly up to 115 µM; activity change, negative = inhibition: at the top concentration
# Description: National Center for Advancing Translational Sciences [NCATS]
# U.S. Environmental Protection Agency [EPA]
# National Institutes of Environmental Health Sciences [NIEHS]
# National Toxicology Program [NTP]
# U.S. Food and Drug Administration [FDA]
# Cytochrome P450 (CYP) enzymes are membrane-bound hemeproteins that play a key role in metabolism of drugs and xenobiotics. Evaluation of the effect of chemicals on CYP isozymes is useful to minimize the adverse drug reactions and toxicities in drug development process. Tox21 chemicals were tested for their effect on CYP enzyme activities by using P450-Glo (TM) screening systems (Promega Corporation, Madison, WI). These systems provide a luminescent method containing proluciferin substrates and are converted to luciferin products by CYP isozymes. The luciferin products formed are detected with a luciferin detection reagent, and the amount of light produced is proportional to CYP activity. P450-Glo (TM) CYP2C19 screening system (Catalog. No. V9880) was used to detect the compounds that interfere in CYP2C19 activity. The positive control compound used for CYP2C19 assay is ketoconazole (Sigma-Aldrich, St. Louis, MO).
# Tox21 Assay Protocol Summary:
# Two ul of enzyme-substrate mix was dispensed into medium binding white/solid 1536-well plates (Greiner Bio-One North America Inc., Monroe, NC) using a BioRaptr Flying Reagent Dispenser (FRD, Beckman Coulter, Brea, CA). Compounds dissolved in DMSO and positive control (ketoconazole) were transferred to the assay plates at 23 nl using a Pintool station (Wako, San Diego, CA). The assay plates were incubated at room temperature for 10 min. Then 2 ul of NADPH regeneration solution was added to each well of the assay plates using an FRD and incubated at 37C for 1 h. The reaction was stopped by adding 4 ul of detection reagent using an FRD and after 20 min incubation at room temperature the luminescence signal was measured using a ViewLux plate reader (Perkin Elmer, Shelton, CT). Data were expressed as relative luminescence units.
# % is set by controls: 0 for no effect and ±100 for the full control effect; potency is the fitted concentration of half-maximal effect.
SMILES,"activity change, negative = inhibition",Potency
Cc1ccccc1OCC(=O)O,-6.79% (inactive),
CN(C)c1cc(NC(=O)CNC(C)(C)C)c(O)c2c1C[C@H]1C[C@H]3[C@H](N(C)C)C(=O)C(C(N)=O)=C(O)[C@@]3(O)C(=O)C1=C2O,,21.9 µM (active)
O=Cc1ccccc1S(=O)(=O)O,5.42% (inactive),
COC(=O)c1ccccc1Cl,9.42% (inactive),
COC(=O)c1cc(Cl)c(NC(C)=O)cc1OC,30.7% [at 52.9 µM] (inactive),
CC(C)(O)CCCC1=CCC(C=O)CC1 (stereo not given),,10.7 µM (active)
CC(C)CC(=O)N[C@H](C(=O)N[C@H](C(=O)N[C@@H](CC(C)C)[C@@H](O)CC(=O)N[C@@H](C)C(=O)N[C@@H](CC(C)C)[C@@H](O)CC(=O)O)C(C)C)C(C)C (Isovaleryl-VV[Sta]A[Sta]-OH),27.4% [at 52.9 µM] (inactive),
CCN1CCN(C(=O)N[C@@H](C(=O)N[C@@H]2C(=O)N3C(C(=O)O)=C(CSc4nnnn4C)CS[C@H]23)c2ccc(O)cc2)C(=O)C1=O,0.999% [at 52.9 µM] (inactive),
COc1ccc2cc(CCC(C)=O)ccc2c1,,11 µM (active)
COc1cc(S(N)(=O)=O)cc(C(=O)O)c1OC,4.61% [at 52.9 µM] (inactive),
Cc1ccc2cccnc2c1,-20.5% (inactive),
CNCCc1ccccn1,-5.51% [at 52.9 µM] (inactive),
C[C@@H](CN1CC(=O)NC(=O)C1)N1CC(=O)NC(=O)C1,-0.377% [at 52.9 µM] (inactive),
CCN1CCN(C(=O)N[C@@H](C(=O)N[C@@H]2C(=O)N3[C@@H]2SC(C)(C)[C@H]3C(=O)O)c2ccccc2)C(=O)C1=O,13.2% [at 52.9 µM] (inactive),
CC(=O)c1c(C)cc(C(C)(C)C)cc1C,,71 µM (active)
Cc1ccc(OC(=O)CC(C)C)cc1,3.16% (inactive),
CCNC(=O)C(C)OC(=O)Nc1ccccc1 (stereo not given),,79.6 µM (active)
CCCCCCCCCCCCCCCC/C=C/C1CC(=O)OC1=O (stereo not given),,27.4 µM (active)
O=C(O)CCCCCCCCCC(=O)O,-20% (inactive),
CCN(CC)CC,,59.4 µM (active)

SMILES,"activity change, negative = inhibition",Potency
CC(CC(=O)Cl)CC(C)(C)C (stereo not given),,80.2 µM (active)
CC/C=C\CCOC(=O)c1ccccc1,-7.64% (inactive),
CCCCCCC(=O)c1ccccc1,4.39% (inactive),
CC(CN1CC(=O)NC(=O)C1)N1CC(=O)NC(=O)C1 (stereo not given),-2.4% (inactive),
Clc1ccc2c(c1)Nc1ccccc1S2,,3.89 µM (active)
Cc1nnc(C(=O)NC(C)(C)c2nc(C(=O)NCc3ccc(F)cc3)c(O)c(=O)n2C)o1,-17.7% [at 52.9 µM] (inactive),
CCOC(=O)c1ccc(N(C)C)cc1,,22.4 µM (active)
O=C[C@@H](O)[C@H](O)[C@H](O)CO,-13.2% (inactive),
CCOC(=O)[C@H](CCc1ccccc1)N[C@H]1CS[C@H](c2cccs2)CN(CC(=O)O)C1=O,-12.8% [at 52.9 µM] (inactive),
O=C(O)Cc1c(Cl)ccc(Cl)c1Cl,,15.9 µM (active)
CC(C)(C)OC(=O)c1ccccc1C(=O)O,-7.33% (inactive),
CCCc1ccc(O)c(OC)c1,-9.9% (inactive),
O=C(O)/C=C(\CC(=O)O)C(=O)O,23.9% [at 52.9 µM] (inactive),
CC(C)(C)C(=O)CC(=O)C(C)(C)C,-18% (inactive),
N#Cc1cc(NC(=O)C(=O)O)c(Cl)c(NC(=O)C(=O)O)c1,1.03% [at 52.9 µM] (inactive),
CCCCCC(CC)OC(=O)CCCOc1ccc(Cl)cc1Cl (stereo not given),,35.5 µM (active)
Cc1ccc(O)c([N+](=O)[O-])c1,-0.105% (inactive),
C=CCCCCCCCCOC(C)=O,9.3% (inactive),
CCCCCCCOC(C)=O,-2.8% (inactive),
CO/N=C(\C(=O)O)c1csc(NC(=O)CCl)n1,25% [at 52.9 µM] (inactive),
